Assay [1] is described as follows: NCI Yeast Anticancer Drug Screen. Data for the rad50 strain (AID 155).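 Note: 0% = growth of vehicle-only cultures of the same strain.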 As to conditions: S. cerevisiae rad50 strain growth inhibition; at 50.0 µM; hits give high values. The essentials:
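A DNA repair-deficient yeast mutant serves as the test organism; compound-induced growth inhibition is calculated against vehicle-treated cells.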

Assay [2] is described as follows: NCI Yeast Anticancer Drug Screen. Data for the mec2-1 strain (AID 157). As to conditions: S. cerevisiae mec2-1 strain, at 50.0 µM, hits give high values. Put shortly:
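Test agents were screened against the mec2-1 yeast strain, with defined DNA repair or cell cycle alteration. Growth was scored as inhibition against vehicle-only controls.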

The nature of assay [3]: NCI Yeast Anticancer Drug Screen. Data for the sgs1 mgt1 strain (AID 161).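 Note: 0% = growth of cultures given vehicle only.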 The following applies: S. cerevisiae sgs1 mgt1 strain, at 50.0 µM, hits give high values. The essentials: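 Test agents were incubated with a DNA-repair-mutant yeast strain. Growth was then read and compared against vehicle-treated controls.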
Assay [4] in a line: NCI Yeast Anticancer Drug Screen. Data for the cln2 rad14 strain (AID 165).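 Note: 0% = growth equal to vehicle treated cultures.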 As to conditions: S. cerevisiae cln2 rad14 strain, at 50.0 µM, hits give high values. Put shortly: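 Growth of compound-exposed yeast (cln2 rad14 genotype) measured and expressed as inhibition relative to vehicle.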
Assay [5] can be described thus: NCI Yeast Anticancer Drug Screen. Data for the bub3 strain (AID 167). As to conditions: S. cerevisiae bub3 mutant strain, at 50.0 µM, hits give high values. The essentials:
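Inhibition values come from growth of compound-treated mutant yeast normalised to vehicle-treated controls.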

Assay [6] in a line: NCI Yeast Anticancer Drug Screen. Data for the mlh1 rad18 strain (AID 175). As to conditions: S. cerevisiae mlh1 rad18 strain growth inhibition; at 50.0 µM; hits give high values. Put shortly: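 In this whole-cell yeast screen, a strain with altered DNA damage repair is challenged with compound, and its growth is measured against matched vehicle-treated controls.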

The panel holds about 79,000 compounds, 15% with a hit somewhere; the sample as a whole holds those more often. Unmarked numbers belong to inactive results. Activity calls are given as the source filed them. Cut-off read from the data, not from the text of the source: active = growth inhibition above about 70%; inactive = the rest.

As for `CC(C)CC(NC(=O)C(O)C(N)Cc1ccccc1)C(=O)O` (centres undefined), the growth inhibition is 56.5% in assay [1]; 26.6% in assay [2]; 60.4% in assay [3]; 47.8% in assay [4]; 36% in assay [5]; -21.7% in assay [6].
Take `CC1=CC(C)(C)SC(=S)N1`: the growth inhibition was 24.9% in assay [1]; 5.3% in assay [2]; 19.8% in assay [3]; -60.6% in assay [4]; -3.35% in assay [5]; 29.3% in assay [6].
As to `c1ccc(OB(Oc2ccccc2)Oc2ccccc2)cc1`, the growth inhibition in assay [1] is 12.2%; in assay [2] it was 6.65%; in assay [3], -7.25%; in assay [4], -39%; in assay [5], 4.2%; in assay [6], -6.7%.
With `Cn1c(=O)c(-c2ccccc2)cc2ccccc21`, the growth inhibition is -9.9% in assay [1]; -12.9% in assay [2]; -3.85% in assay [3]; -1.95% in assay [4]; -1.15% in assay [5]; -16.6% in assay [6].
Take `Nc1cc(Br)cc2c1-c1ccc(Br)cc1C2=O`: the growth inhibition was 15.1% in assay [1]; -10.6% in assay [2]; 1.35% in assay [3]; -54.9% in assay [4]; 5.15% in assay [5]; 10% in assay [6].
Take `NOCc1nnc(Nc2ccccc2)s1`: the growth inhibition in assay [1] was 7.25%; in assay [2], 3.8%; in assay [3], 5.8%; in assay [4], 19.3%; in assay [5], -4.4%; in assay [6], 5.55%.
In the case of `CN(C)c1ncnc2c1ccn2CC(O)CO` (centres undefined), the growth inhibition in assay [1] was -2.7%; in assay [2] it was -11.1%; in assay [3], -8.55%; in assay [4], -54.5%; in assay [5], 3.1%; in assay [6], -2.85%.
In the case of `O=C(NNC(=O)c1ccccc1Br)c1ccccc1Br`, the growth inhibition is -18.9% in assay [1]; -48.8% in assay [2]; -9.6% in assay [3]; 0.45% in assay [4]; -25.1% in assay [5]; -18.1% in assay [6].
`O=Cc1ccc(OC(=O)c2ccccc2)cc1`: the growth inhibition in assay [1] is -6.35%; in assay [2] it was -25.6%; in assay [3], 13.3%; in assay [4] it was -13.3%; in assay [5], -1.25%; in assay [6], 3.95%.
With `CC(C)=CC1C[C@H](C2CC=C3C2(C)CCC2[C@@]3(C)C(=O)CC3[C@]2(C)C=CC(=O)[C@]3(C)CO)CO1` (some centres undefined), the growth inhibition in assay [1] is 77.8% (active); in assay [2], 78.9% (active); in assay [3] it was 81.8% (active); in assay [4], 78% (active); in assay [5], 81.7% (active); in assay [6], 86.2% (active).
Regarding `Clc1c(Cl)c2ccccc2c2ccccc12`, the growth inhibition was 10.1% in assay [1]; -8.4% in assay [2]; 11.3% in assay [3]; 8.85% in assay [4]; 32.5% in assay [5]; 4.85% in assay [6].
Take `CN(C)c1nc(N)c2ccc(Cl)cc2n1`: the growth inhibition in assay [1] is -8%; in assay [2], 10.6%; in assay [3], -7.15%; in assay [4], 0.85%; in assay [5], -8.05%; in assay [6], 8.7%.
For the molecule `O/C=C(\Cl)CCl`, the growth inhibition in assay [1] is 17.2%; in assay [2], -7.15%; in assay [3], 12.4%; in assay [4], 11.9%; in assay [5] it was 5.1%; in assay [6] it was 16.2%.
Consider `CC(C)C(O)C(C)(C)C(O)C#N` (centres undefined), for which the growth inhibition is 18.1% in assay [1]; -1.2% in assay [2]; -0.1% in assay [3]; -2.45% in assay [4]; 0.4% in assay [5]; 7.7% in assay [6].
As to `CC(C)C(O)C(C)N` (centres undefined), the growth inhibition in assay [1] is 1.4%; in assay [2], -5.9%; in assay [3], 0.7%; in assay [4] it was 4.9%; in assay [5], 3.2%; in assay [6], 3.5%.
For the molecule `Cc1nc(NCc2ccco2)nc(NCc2ccco2)c1[N+](=O)[O-]`, the growth inhibition in assay [1] was -14.7%; in assay [2] it was -18.6%; in assay [3] it was -5.85%; in assay [4] it was -22.6%; in assay [5], 27.7%; in assay [6], -13.1%.
`O=C(CO)CC(=O)C(=O)Nc1nc([N+](=O)[O-])cs1`: the growth inhibition was -18.1% in assay [1]; -31.8% in assay [2]; 21% in assay [3]; 7.9% in assay [4]; -16.1% in assay [5]; -21.5% in assay [6].
For `CC(C)(CN1CCCCC1)C(=O)/C=C/c1ccc(Br)cc1`, the growth inhibition in assay [1] was 66.9%; in assay [2], 22.8%; in assay [3] it was 59.6%; in assay [4], 41.4%; in assay [5] it was 47.8%; in assay [6], 55.6%.
Turning to `O=C1c2cc3c(cc2CC12Cc1cc4c(cc1C2=O)CCCC4)CCCC3`, the growth inhibition in assay [1] is -42.1%; in assay [2], -14.2%; in assay [3], -22.3%; in assay [4], -16.8%; in assay [5], -4.25%; in assay [6] it was -37.1%.
